IMPase Li inh = cell-permeable IMPase inhibitors with lithium potentiation. CHO-M1 cells, IP1 TR-FRET (IP-One), carbachol + lithium. AID 1457. Potency, µM (titrated, usually from 59.4 µM), without a hit: at the top dose activity, negative = IMPase inhibition, actives largely listed as inhibitors. hit rate 0.35% among 210,000; active = well fitted curve in the direction sought with a large enough effect; inconclusive = small, poorly fitted or top-dose-only effect, or another doubt; inactive = no such curve, though single readings can be large; an effect the other way counts as inactive or inconclusive;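 note: IP1 builds up when IMPase is blocked and the TR-FRET signal falls; potency is the fitted concentration of half-maximal effect; plate controls were basal vehicle for no effect and high inhibitor control for full effect; nearly all actives have a fitted effect of over 50% in size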
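CHO cells stably expressing M1 receptor (2000/well, cultured 16–30 h) treated 30 min at 37C with compound plus low lithium. Cytosolic IP1 by TR-FRET (665/620 ratio and 620 channel) after 10 min lysis; AC50 by Hill fit.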
PNC assembly inh = inhibitors of perinucleolar compartment assembly. hit rate 3.1% among 140,000. AID 2417. PC3M PTB-GFP, PNC prevalence imaging, 16 h; active compounds read low. activity change (PNC), negative = inhibition, % at 10 µM;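 active = readout at or below -70, meaning at least 70% loss of cells showing the perinucleolar compartment, a nuclear body marking cancer cells; inconclusive = readout between -30 and a set limit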;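 note: plate controls were DMSO wells for no effect and camptothecin positive control wells for full effect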
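Read-out is percentage of cells bearing a perinucleolar compartment, from automated 20x imaging of fixed, Hoechst-stained PC3M PTB-GFP cells. Cells were seeded 4 h, then exposed 16 h to compound (23 nl of library stock) in duplicate plates.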
ALOX12 inhib = blocks human 12-lipoxygenase activity; P18054; purified 12-hLO, xylenol orange hydroperoxide absorbance; Potency, µM (titrated, usually from 57.1 µM), inactives show top-dose activity change, negative = inhibition, hits mostly inhibitors; hit rate 0.12% among 150,000; active = well fitted curve in the direction sought with a large enough effect; inconclusive = small, poorly fitted or top-dose-only effect, or another doubt; inactive = no such curve, though single readings can be large; an effect the other way counts as inactive or inconclusive; note: potency is the fitted concentration of half-maximal effect; nearly all actives have a fitted effect of over 55% in size
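150 nM 12hLO, 25 mM Hepes pH 7.0 + 0.01% Triton X-100; cpd preinc 15 min RT; 40 uM arachidonic acid, 30 min RT; Fe-XO 30 min; A573/A405 ratio as read-out.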
IMPase cell inh = cell-permeable inhibitors of inositol monophosphatase (IMPase) | P97697 | CHO-M1 cells, IP1 accumulation, HTRF TR-FRET ratio | inhibition (IP1 accumulation), % at 46.1 µM | 120,000 tested, under 10 active | AID 901; active = well fitted curve in the direction sought with a large enough effect in the signal ratio, not every such curve was filed as active; inconclusive = small, poorly fitted or top-dose-only effect, or a change in a side signal; inactive = no such curve, though single readings can be large or run the other way; the % refers to the signal ratio;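 note: cells stimulated with carbachol in lithium chloride buffer; plate controls were DMSO basal wells for no effect and reference inhibitor wells for full effect; higher means more IMPase inhibition seen as more IP1 and lower FRET ratio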
Target sequence (P97697 whole entry, looked up): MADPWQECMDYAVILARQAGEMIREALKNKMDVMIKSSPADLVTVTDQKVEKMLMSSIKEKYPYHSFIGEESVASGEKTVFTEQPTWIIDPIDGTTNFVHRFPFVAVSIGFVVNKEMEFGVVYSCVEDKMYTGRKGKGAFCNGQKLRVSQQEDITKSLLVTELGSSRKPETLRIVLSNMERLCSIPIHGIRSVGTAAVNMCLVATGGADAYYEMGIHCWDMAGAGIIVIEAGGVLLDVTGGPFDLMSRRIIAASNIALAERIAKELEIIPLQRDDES
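Carbachol-driven Gq signalling in CHO-M1 cells (2000/well) generates IP1. Compounds that block IMPase raise IP1 and so reduce the FRET signal from Eu-anti-IP1 and d2-IP1 after a 10 min room-temperature lysis.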
ALDH1A1 block = blocks purified human ALDH1A1 activity. AID 1030. Potency, µM (series often up to 75.3 µM), without a hit: at the top dose activity, negative = inhibition, most hits filed as inhibitors. hit rate 7.3% among 220,000. Purified ALDH1A1, NADH fluorescence, propionaldehyde substrate. P00352;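 note: potency is the fitted concentration of half-maximal effect; plate controls were no enzyme wells and a reference inhibitor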
HPGD block = HPGD (human) dehydrogenase inhibition | purified HPGD, NADH fluorescence kinetic, PGE2 substrate | Potency, µM, without a hit: at the top dose activity change, negative = inhibition, actives largely listed as inhibitors | hit rate 4.3% among 150,000 | AID 894; note: potency is the fitted concentration of half-maximal effect
Target sequence (P15428 whole entry, looked up): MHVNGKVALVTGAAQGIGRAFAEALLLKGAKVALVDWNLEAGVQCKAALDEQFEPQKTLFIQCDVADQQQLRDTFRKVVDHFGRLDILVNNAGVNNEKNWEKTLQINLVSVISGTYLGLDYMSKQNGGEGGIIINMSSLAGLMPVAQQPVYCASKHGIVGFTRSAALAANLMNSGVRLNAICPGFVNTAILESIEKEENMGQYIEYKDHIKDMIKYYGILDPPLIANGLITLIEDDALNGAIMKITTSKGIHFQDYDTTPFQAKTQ
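NADH formation kinetics: reaction with 30 uM PGE2 and 1 mM NAD+ (final), 20 nM enzyme, Tris-HCl pH 8 with Tween 20, after 15 min compound preincubation at room temperature. Fluorescence change, last versus first of five reads.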
* = called active by the depositor; ? = inconclusive; nt = no result shown; [ ] = dose if it differs, or a comment. Only some compounds are listed: those with a hit (about 11% of all), similar ones and a draw of the others. Unless noted, calls come from the whole dose curve; as a rule, active = well fitted inhibition curve with a large enough effect (not every such curve was filed as active); inconclusive = small, poorly fitted or top-dose-only effect, or another doubt; inactive = no such curve, though single readings can be large or run the other way. Unless noted, % is set by controls: 0 for no effect and ±100 for the full control effect.

SMILES	IMPase Li inh	PNC assembly inh	ALOX12 inhib	IMPase cell inh	ALDH1A1 block	HPGD block
CSc1nc(C)c(Oc2ccccc2)c(=O)n1C	24.0%[38.3 µM]	-21.1	-1.5%	0.2	13.3%	12.6µM*
COc1ccccc1NS(=O)(=O)c1ccc(O)c(C(=O)OCC(=O)c2ccc(Cl)cc2Cl)c1	4.8%	nt	nt	nt	1.12µM*	nt
COc1ccc(-n2cc(C(=O)Nc3cc([N+](=O)[O-])ccc3OC)c3ccccc3c2=O)cc1	2.6%	-27.2	3.4%	nt	-3.1%	-14.9%
NC(=O)c1cc2ccccc2o/c1=N\NC(=O)c1ccco1	11.4%	-119.3*	-2.3%	7.3	-0.8%	-10.4%
CN(C)c1ccc(/C=N/n2ncc3ccccc32)cc1	12.6%[38.3 µM]	-13.6	-4.9%	-10.8	?	?
CC(C)NC(=O)N1CC[C@@]2(CCCN(C(=O)c3ccncc3)C2)C1	-10.6%	nt	0.9%	nt	1.9%	-7.8%
N#CCSc1nc2ccccc2c2nc3ccccc3n12	19.8%	47.1	0.8%	nt	4.0%	-20.9%
CCCOc1ccc(N2CC(C(=O)Nc3cccc(Cl)c3Cl)CC2=O)cc1 (stereo not drawn)	nt	nt	nt	-16.5	nt	nt
COc1ccc(NC(=O)CN2CCN(CC(=O)Nc3ccccc3F)CC2)cc1OC	-6.1%[38.3 µM]	-6.1	-7.1%	?	22.4µM*	-9.4%
CCOC(=O)C1C(=O)C=C(c2ccc([N+](=O)[O-])cc2)CC1c1ccccc1 (stereo not drawn)	28.6%[38.3 µM]	-18.3	-6.1%	-1.3[1.84 µM]	?	?
CC(C)OC(=O)CSc1nnc(-c2ccc(C(C)(C)C)cc2)n1N	4.5%	33.9	-6.7%	-1.5	17.8µM*	17.8µM*
Cc1cc(=O)oc2cc(OCC(=O)N3c4ccccc4CC3C)ccc12 (stereo not drawn)	-0.7%[38.3 µM]	-85.0*	-9.0%	6.1	?	?
CC#CCN1c2ccccc2[C@]23C[C@@H](C(=O)OC)N(S(=O)(=O)c4ccc(C)cc4)C2=NC(C(=O)OC)=C(C(=O)OC)[C@H]13	-1.3%	nt	0.6%[11.4 µM]	nt	3.8%[13.5 µM]	-5.6%
C=C[C@@]1(C)CC(=O)[C@@]2(O)[C@@]3(C)[C@@H](O)CCC(C)(C)[C@@H]3[C@H](O)[C@H](OC(C)=O)[C@@]2(C)O1	10.5%	nt	1.7%	-0.1	8.0%	-8.2%
COc1ccc(Sc2ccc(/C=C3\C(=O)NN(c4ccccc4)C3=O)o2)cc1	-0.2%	39.1	?	nt	?	15.8µM*
C=CCOc1ccc2ccccc2c1/C=N/O	-14.5%[38.3 µM]	27.4	-5.5%	-0.4	-1.9%	2.51µM*
O=C(c1ccc(CNc2c(N3CCCC3)c(=O)c2=O)cc1)N1CCN(C2CCCCC2)CC1	11.2%	29.0	-2.2%	nt	-4.6%	-18.9%
COc1ccc(NCc2nnc(SCC(=O)c3ccc(C)cc3)o2)cc1	18.0%[38.3 µM]	55.9	-26.2%	3.7	28.2µM*	-23.1%
COc1ccccc1N(CC(=O)N/N=C/c1ccc(OCC(=O)NCc2ccco2)cc1)S(=O)(=O)c1ccc(C)cc1	33.9%[38.3 µM]	30.1	2.8%	-1.1	-10.3%	15.8µM*
CNc1ccc(S(=O)(=O)NCC(=O)OCC(=O)Nc2cccc(Cl)c2Cl)cc1[N+](=O)[O-]	-5.3%	-0.2	-1.8%	nt	?	-16.3%
Cc1cccc2sc(NNC(=O)c3cc(=O)c4ccccc4o3)nc12	5.5%	nt	nt	nt	-1.8%	nt
COc1ccc(C(=O)NC(=S)Nc2ccc(NC(=O)c3ccco3)cc2)cc1[N+](=O)[O-]	-11.2%	-14.9	0.6%	nt	-15.4%	-7.3%
Cc1cccc(NC(=O)c2ccc(N3CCOCC3)c([N+](=O)[O-])c2)n1	4.7%	nt	nt	nt	?	nt
COCCOC(=O)c1c(NC(=O)CNCc2ccco2)sc(C(N)=O)c1C	-2.0%	nt	nt	nt	10µM*	nt
Cc1onc(-c2ccccc2)c1CNC(=O)C1COc2ccccc2O1 (stereo not drawn)	nt	nt	nt	nt	17.8µM*	nt
CCc1ccc2c(c1)N(C[C@H](C)CN(C)C)c1ccccc1S2	34.1%	nt	3.3%[11.4 µM]	nt	2.5%[13.5 µM]	-16.1%
C[C@H]1Cc2c(-c3ccccc3)nc3c(c2CO1)CN(C(=O)C1CCCCC1)CC3	9.5%	nt	2.9%[11.4 µM]	nt	-0.8%[13.5 µM]	-3.7%
CCc1nnc(NC(=O)C(=O)NCCOC(=O)c2ccccc2Cl)s1	-5.6%[38.3 µM]	-109.4*	-6.4%	1.9	?	-16.1%
